Drawing on PubChem BioAssay, this text covers z-score and composite z-score for 13 compounds.

Active and inactive are the calls of the source. Unless noted, the rule behind the calls is not given here.

Experiment [1] can be described thus: HepG2 liver cancer cell viability effects, profiling panel, resazurin fluorescence, 24 h, PK04 Diversity Set (AID 1172). Note: test concentration not given here. The conditions noted are these: higher = more signal.
The nature of experiment [2]: basal S. cerevisiae growth modulation, no modifier, primary screen, OD600, strain BY4716, 24 h, basal condition (AID 1173). The following applies: OD600, 24 h, higher = more signal, called active from +8 up or from −8 down.
Experiment [3] in a line: MM1S myeloma cell viability, profiling panel, resazurin fluorescence, basal, 24 h, PK04 Diversity Set (AID 1174). Note: test concentration not given here. The conditions noted are these: higher = more signal, called active from +8 up or from −8 down. On the technique in general: The colour change of resazurin is a common sign of viable cells or microbes.
The target of experiment [4] is Dihydroorotate dehydrogenase (quinone), mitochondrial (Plasmodium falciparum (isolate 3D7)) (UniProt Q08210). In words: PfDHODH enzyme inhibitors, primary screen, biochemical, C-terminal His tag, absorbance 600 nm (AID 1175).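 Note: recombinant parasite enzyme with a five histidine tag at its C terminus; test concentration not given here.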 The following applies: DCIP absorbance 600 nm, higher = more signal, called active from +8 up or from −8 down.
Experiment [5] is described as follows: P. aeruginosa biofilm formation inhibitors, primary screen, strain PAO1, LB-PBS medium, absorbance 600 nm (AID 1176). Note: test concentration not given here. The following applies: P. aeruginosa PAO1 growth/biofilm, A600, 12 h; higher = more signal.
Experiment [6] can be described thus: S. cerevisiae RM11-1a growth modifiers, primary screen, strain RM11-1a, OD600, basal, 24 h (AID 1177).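 Note: cultures grown under basal conditions with no added stressor; test concentration not given here.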 The following applies: OD600, 24 h, higher = more signal, called active from +8 up or from −8 down.
Experiment [7] is described as follows: E. coli acrAB mutant growth effects, primary screen, E. coli filamentation inducers, strain DRC39, OD650, 24 h (AID 1178).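 Note: growth measured as culture turbidity by optical density at 650 nm; test concentration not given here.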 The conditions noted are these: higher = more signal, called active from +8 up or from −8 down.
The nature of experiment [8]: E. coli acrAB mutant growth effects, primary screen, E. coli filamentation inducers, strain DRC39, OD650, 48 h (AID 1179).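 Note: screen aims at cell division blockers that make cells filament.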 The conditions noted are these: E. coli DRC39 delta-acrAB growth, higher = more signal, called active from +8 up or from −8 down.
Experiment [9] can be described thus: RPMI8226 myeloma cell viability, profiling panel, resazurin fluorescence, basal, 24 h, PK04 Diversity Set (AID 1180).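 Note: RPMI8826 multiple myeloma cell line at 5000 cells per well; test concentration not given here.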 The following applies: higher = more signal.
The target in experiment [10] is E3 ubiquitin-protein ligase XIAP (Homo sapiens) (UniProt P98170). The experiment is described as follows: XIAP binders, primary screen, biophysical, small-molecule microarray, fluorescence 635 nm (AID 1181).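 Note: score merges 667 nm emission and signal to noise over triplicate slides.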 The following applies: small-molecule microarray binding, higher = more signal.
E3 ubiquitin-protein ligase XIAP (Homo sapiens), sequence (P98170 whole entry, looked up): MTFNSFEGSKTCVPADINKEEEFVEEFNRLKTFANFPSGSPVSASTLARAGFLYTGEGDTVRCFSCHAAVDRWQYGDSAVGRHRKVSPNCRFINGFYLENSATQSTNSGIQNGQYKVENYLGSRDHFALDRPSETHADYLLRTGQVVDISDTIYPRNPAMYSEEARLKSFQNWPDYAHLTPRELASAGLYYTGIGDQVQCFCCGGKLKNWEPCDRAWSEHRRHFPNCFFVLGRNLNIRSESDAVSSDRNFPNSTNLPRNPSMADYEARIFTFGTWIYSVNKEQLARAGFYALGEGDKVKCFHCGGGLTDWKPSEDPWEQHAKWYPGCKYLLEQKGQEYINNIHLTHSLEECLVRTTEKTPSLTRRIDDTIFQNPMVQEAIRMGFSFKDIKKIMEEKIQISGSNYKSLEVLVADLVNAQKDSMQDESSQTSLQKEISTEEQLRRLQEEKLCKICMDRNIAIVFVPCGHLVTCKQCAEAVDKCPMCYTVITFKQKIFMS

Dihydroorotate dehydrogenase (quinone), mitochondrial (Plasmodium falciparum (isolate 3D7)), sequence (Q08210 whole entry, looked up): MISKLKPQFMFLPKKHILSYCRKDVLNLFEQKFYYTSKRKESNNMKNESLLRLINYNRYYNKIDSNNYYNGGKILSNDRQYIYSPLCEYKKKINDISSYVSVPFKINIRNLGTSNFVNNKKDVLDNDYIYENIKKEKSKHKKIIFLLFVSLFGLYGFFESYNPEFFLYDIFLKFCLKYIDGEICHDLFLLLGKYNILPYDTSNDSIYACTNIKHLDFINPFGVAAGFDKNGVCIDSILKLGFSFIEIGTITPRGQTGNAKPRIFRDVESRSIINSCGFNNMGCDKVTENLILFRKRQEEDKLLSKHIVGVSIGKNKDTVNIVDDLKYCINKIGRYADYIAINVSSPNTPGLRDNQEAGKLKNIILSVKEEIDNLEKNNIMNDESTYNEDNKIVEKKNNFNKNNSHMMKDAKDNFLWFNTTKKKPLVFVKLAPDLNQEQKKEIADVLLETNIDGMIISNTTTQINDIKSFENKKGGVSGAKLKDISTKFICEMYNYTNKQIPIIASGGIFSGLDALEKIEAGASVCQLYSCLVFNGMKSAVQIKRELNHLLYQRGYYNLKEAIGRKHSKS

For `C=CCC(OC(C)=O)[C@@H]1[C@@H](N(Cc2ccc(-c3ccccc3)cc2)C(=O)Cc2ccc(F)cc2)c2cc(OCCCO)ccc2N1C(=O)Cc1ccc2ccccc2c1` (stereo not given in full), the z-score in [1] is 0.487; in experiment [2], -0.0838 (inactive); in [3], 0.821 (inactive); in experiment [5], 0.113 (inactive); in [6], -0.177 (inactive); in experiment [7] it was 0.531 (inactive). Moreover, the values for the z-score in [8] and in experiment [9] were 0.575 (inactive) and 0.486, respectively. Moreover, the composite z-score in [4] is 0.252 (inactive); in experiment [10], -0.455.
For `CO[C@H]1O[C@H](CO)[C@@H](OC(=O)CCc2ccccc2)[C@H](OC(=O)c2cc3ccccc3[nH]2)[C@H]1OC(=O)c1cc2ccccc2[nH]1`, the z-score is -1.4 in experiment [1]; -1.14 (inactive) in [2]; -2.09 (inactive) in [3]; 1.38 (inactive) in experiment [5]; 0.033 (inactive) in experiment [6]; 0.367 (inactive) in experiment [7]. The z-score is 1.2 (inactive) in experiment [8] and -2.49 in experiment [9]. In addition, the composite z-score in [4] was -1.62 (inactive); in [10] it was -0.156.
Take `C=C(COC)/C(=C/C[C@@H](OC(C)=O)c1ccc(CO)o1)c1cc(C(=O)OC)ccc1OC`: the z-score in [1] is -0.0453; in experiment [2] it was 0.196 (inactive); in experiment [3] it was -0.216 (inactive); in experiment [5], 0.637 (inactive); in [6] it was 0.317 (inactive); in [7] it was 0.65 (inactive). The z-score is 0.638 (inactive) in experiment [8] and 0.205 in experiment [9]. In addition, the composite z-score was -0.0894 (inactive) in experiment [4] and -0.173 in experiment [10].
Take `C=CCNC(=O)[C@@H]1[C@H]2C(=O)O[C@H](c3ccccc3)[C@H](c3ccccc3)N2[C@H](c2ccc(O)cc2)[C@@]12C(=O)N(C(=O)OCCOC)c1ccc(C#CCCO)cc12`: the z-score in experiment [1] is 0.02; in experiment [2], -0.363 (inactive); in [3], -1.12 (inactive); in [5], 0.249 (inactive); in [6], 0.782 (inactive); in experiment [7], 0.37 (inactive). Moreover, the z-score in [8] is 0.479 (inactive); in experiment [9] it was -0.299. Also, the composite z-score in [4] was -0.855 (inactive); in experiment [10], -0.0749.
For `C=CCOC(=O)[C@H]1[C@@H]2C(=O)O[C@@H](c3ccccc3)[C@@H](c3ccccc3)N2[C@@H](c2ccc(OCCOC(=O)[C@H]3C[C@H]4C(=O)N[C@@H](CCCCNC(C)=O)C(=O)N4[C@H]3c3cccc(OCCO)c3)cc2)[C@]12C(=O)Nc1ccc(I)cc12`, the z-score was -0.821 in [1]; 1.2 (inactive) in experiment [2]; -0.682 (inactive) in experiment [3]; 2.63 (inactive) in [5]; 1.59 (inactive) in experiment [6]; -0.817 (inactive) in experiment [7]. Further, the z-score in experiment [8] is -1.2 (inactive); in [9] it was -0.538. Moreover, the composite z-score was 1.34 (inactive) in experiment [4] and -0.0228 in experiment [10].
Take `CCCNC(=O)[C@@]1(Sc2ccc(C)cc2)CC(=O)N(C2CCCCC2)[C@@H]1c1ccc(CO)cc1I`: the z-score in experiment [1] was -0.0096; in experiment [2], -1.07 (inactive); in experiment [3], 0.0674 (inactive); in experiment [5], 0.627 (inactive); in experiment [6], -1.15 (inactive); in [7], 0.29 (inactive). The z-score was 0.0883 (inactive) in [8] and -1.1 in [9]. For the same compound, the composite z-score in experiment [4] is -0.198 (inactive); in experiment [10] it was -0.321.
Regarding `CCCCC(=C=CC[C@H](O)c1ccc(OCCO)cc1)C[C@H](O)COCc1ccccc1`, the z-score in experiment [1] was -0.0002; in [2], -1.36 (inactive); in [3] it was 0.0233 (inactive); in experiment [5] it was 0.0964 (inactive); in experiment [6] it was 0.556 (inactive); in [7], 1.05 (inactive). The figures for the z-score in [8] and in experiment [9] were 0.529 (inactive) and 0.676, respectively. Further, the composite z-score is -0.624 (inactive) in experiment [4] and 0.0122 in [10].
For `O=C1C2C=CC(C(O)c3cccc(O)c3)N(Nc3ccccc3)C2C(=O)N1c1ccccc1` (stereo not given), the z-score in [1] was -0.491; in [2], -0.774 (inactive); in [3], -1.05 (inactive); in experiment [5] it was 0.67 (inactive); in experiment [6] it was 0.196 (inactive); in experiment [7], -0.0671 (inactive). The z-score is 0.0995 (inactive) in experiment [8] and -0.985 in experiment [9]. Also, the composite z-score in [4] was -0.791 (inactive); in experiment [10] it was -0.0806.
Consider `C=CCNC(=O)[C@@H]1[C@H]2C(=O)O[C@H](c3ccccc3)[C@H](c3ccccc3)N2[C@H](c2ccc(O)cc2)[C@@]12C(=O)Nc1ccc(C#CCC(C(=O)OC)C(=O)OC)cc12`, for which the z-score in experiment [1] was -0.0043; in experiment [2], 1.12 (inactive); in experiment [3], -6.93 (inactive); in [5] it was 1.54 (inactive); in experiment [6], 1.4 (inactive); in experiment [7], -0.0975 (inactive). Also, the values for the z-score in experiment [8] and in experiment [9] were -0.112 (inactive) and -5.23, respectively. Besides, the composite z-score in experiment [4] was -6.73 (inactive); in experiment [10] it was -0.274.
Take `COc1ccc(NC(=O)O[C@H]2[C@@H]3OC(=O)[C@H](Cc4cccc(Br)c4)C/C=C/C[C@@H](Cc4cccc(Br)c4)C(=O)O[C@H]3[C@@H](OC)O[C@@H]2CO)cc1`: the z-score in experiment [1] was -0.868; in [2], -0.413 (inactive); in experiment [3] it was -0.37 (inactive); in experiment [5] it was 0.47 (inactive); in experiment [6], 0.604 (inactive); in experiment [7], 0.365 (inactive). The z-score was 0.855 (inactive) in experiment [8] and -0.517 in experiment [9]. The figures for the composite z-score in experiment [4] and in experiment [10] were 0.732 (inactive) and -0.555, respectively.
As to `CN1C(=O)C2C(C1=O)C1C=C(CCCO)C2C(C2CC2)N1Cc1cc2c(cc1Br)OCO2` (stereo not given), the z-score in experiment [1] is -0.622; in experiment [2], -0.975 (inactive); in experiment [3], -1 (inactive); in [5] it was 0.0721 (inactive); in experiment [6], 0.0644 (inactive); in experiment [7] it was -0.344 (inactive). Also, the values for the z-score in experiment [8] and in experiment [9] were -0.291 (inactive) and -0.543, respectively. For the same compound, the composite z-score was -0.341 (inactive) in [4] and -0.113 in experiment [10].
`COC(=O)C(CC#Cc1ccc2c(c1)[C@]1(C(=O)N2)[C@H](c2ccc(O)cc2)N2[C@H](c3ccccc3)[C@H](c3ccccc3)OC(=O)[C@H]2[C@@H]1C(=O)N1CCCCCCC1)C(=O)OC`: the z-score in experiment [1] is -0.123; in experiment [2] it was 0.303 (inactive); in [3] it was -0.961 (inactive); in experiment [5], 1.6 (inactive); in experiment [6] it was 0.27 (inactive); in [7] it was 0.196 (inactive). Also, the z-score was -0.0767 (inactive) in [8] and -3.94 in [9]. Also, the composite z-score in experiment [4] was -7.28 (inactive); in [10], 0.557.
Consider `CCOC(=O)C=Cc1cc(F)ccc1O`, for which the z-score in experiment [1] was -0.338; in experiment [2] it was -12.6 (active); in [3], -0.99 (inactive); in [5], -0.0727 (inactive); in experiment [6], -23.2 (active); in experiment [7] it was -1.01 (inactive). Moreover, the results for the z-score in experiment [8] and in experiment [9] were -1.31 (inactive) and -0.935, respectively. For the same compound, the results for the composite z-score in [4] and in experiment [10] were -1.09 (inactive) and -0.196, respectively.
